# Assay results taken from the supplement of paper PMC4466140.
# B1: unnamed (peptide)
# chain: IKTRSVPKIPSIESV
# What was measured:
# Experiment in all cases: SPOT peptide array binding signal intensity (averaged, normalized) (arbitrary units (background-subtracted, floor 0; scale differs between SH3 domains)); higher = stronger binding of the SH3 domain to the peptide
# [1] = target: AgAbp1
# Summary of the method: (§1)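 Binding signal is given in arbitrary units that differ between domains and is the normalized, background-subtracted spot intensity averaged across replicates. Each GST-SH3 fusion from one of four yeast species was made in E. coli BL21(DE3), purified on glutathione Sepharose and incubated at 10 μg/ml overnight at 4°C on cellulose-bound synthetic 15-mer peptides in which cysteines were replaced by serines. Detection used anti-GST antibody, an HRP anti-mouse secondary and luminol, followed by imaging and Genespotter quantification.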
# [2] = target: AgBbc1
# Summary of the method: as §1
# [3] = target: AgBem1-D1
# Summary of the method: as §1
# [4] = target: AgBzz1-D1
# Summary of the method: as §1
# [5] = target: AgBzz1-D2
# Summary of the method: as §1
# [6] = target: AgCyk3
# Summary of the method: as §1
# [7] = target: AgFus1
# Summary of the method: as §1
# [8] = target: AgHof1
# Summary of the method: as §1
# [9] = target: AgHse1
# Summary of the method: as §1
# [10] = target: AgLsb1
# Summary of the method: as §1
# [11] = target: AgLsb4
# Summary of the method: as §1
# [12] = target: AgMyo5
# Summary of the method: as §1
# [13] = target: AgNbp2
# Summary of the method: as §1
# [14] = target: AgRvs167
# Summary of the method: as §1
# [15] = target: AgSho1
# Summary of the method: as §1
# [16] = target: AgSla1-D1-D2
# Summary of the method: as §1
# [17] = target: AgSla1-D3
# Summary of the method: as §1
# [18] = target: CaAbp1-D1
# Summary of the method: as §1
# [19] = target: CaAbp1-D2
# Summary of the method: as §1
# [20] = target: CaBbc1
# Summary of the method: as §1
# [21] = target: CaBem1-D1
# Summary of the method: as §1
# [22] = target: CaBzz1-D1
# Summary of the method: as §1
# [23] = target: CaBzz1-D2
# Summary of the method: as §1
# [24] = target: CaCyk3
# Summary of the method: as §1
# [25] = target: CaFus1
# Summary of the method: as §1
# [26] = target: CaHof1
# Summary of the method: as §1
# [27] = target: CaHse1
# Summary of the method: as §1
# [28] = target: CaLsb1
# Summary of the method: as §1
# [29] = target: CaLsb4
# Summary of the method: as §1
# [30] = target: CaMyo5
# Summary of the method: as §1
# [31] = target: CaNbp2
# Summary of the method: as §1
# [32] = target: CaRvs167
# Summary of the method: as §1
# [33] = target: CaRvs167-3
# Summary of the method: as §1
# [34] = target: CaSho1
# Summary of the method: as §1
# [35] = target: CaSla1-D1-D2
# Summary of the method: as §1
# [36] = target: CaSla1-D3
# Summary of the method: as §1
# [37] = target: ScAbp1
# Summary of the method: as §1
# [38] = target: ScBbc1
# Summary of the method: as §1
# [39] = target: ScBem1-D1
# Summary of the method: as §1
# [40] = target: ScBzz1-D1
# Summary of the method: as §1
# [41] = target: ScBzz1-D2
# Summary of the method: as §1
# [42] = target: ScCyk3
# Summary of the method: as §1
# [43] = target: ScFus1
# Summary of the method: as §1
# [44] = target: ScHof1
# Summary of the method: as §1
# [45] = target: ScHse1
# Summary of the method: as §1
# [46] = target: ScLsb1
# Summary of the method: as §1
# [47] = target: ScLsb2
# Summary of the method: as §1
# [48] = target: ScLsb3
# Summary of the method: as §1
# [49] = target: ScLsb4
# Summary of the method: as §1
# [50] = target: ScMyo3
# Summary of the method: as §1
# [51] = target: ScMyo5
# Summary of the method: as §1
# [52] = target: ScNbp2
# Summary of the method: as §1
# [53] = target: ScPex13
# Summary of the method: as §1
# [54] = target: ScRvs167
# Summary of the method: as §1
# [55] = target: ScSho1
# Summary of the method: as §1
# [56] = target: ScSla1-D1-D2
# Summary of the method: as §1
# [57] = target: ScSla1-D3
# Summary of the method: as §1
# [58] = target: SpAbp1-D1
# Summary of the method: as §1
# [59] = target: SpBbc1
# Summary of the method: as §1
# [60] = target: SpBzz1-D1
# Summary of the method: as §1
# [61] = target: SpBzz1-D2
# Summary of the method: as §1
# [62] = target: SpCyk3
# Summary of the method: as §1
# [63] = target: SpHof1
# Summary of the method: as §1
# [64] = target: SpHof1-2
# Summary of the method: as §1
# [65] = target: SpHof1-3
# Summary of the method: as §1
# [66] = target: SpHse1
# Summary of the method: as §1
# [67] = target: SpLsb1
# Summary of the method: as §1
# [68] = target: SpLsb4
# Summary of the method: as §1
# [69] = target: SpMyo1
# Summary of the method: as §1
# [70] = target: SpNbp2
# Summary of the method: as §1
# [71] = target: SpPex13
# Summary of the method: as §1
# [72] = target: SpRvs167
# Summary of the method: as §1
# [73] = target: SpSla1-D1-D2
# Summary of the method: as §1
# [74] = target: SpSla1-D3
# Summary of the method: as §1
binder,measurement,setting,value
B1,SPOT peptide array binding signal intensity,[1],9
same,SPOT peptide array binding signal intensity,[2],78.8
same,SPOT peptide array binding signal intensity,[3],40
same,SPOT peptide array binding signal intensity,[4],24.5
same,SPOT peptide array binding signal intensity,[5],33.5
same,SPOT peptide array binding signal intensity,[6],1
same,SPOT peptide array binding signal intensity,[7],4
same,SPOT peptide array binding signal intensity,[8],27.8
same,SPOT peptide array binding signal intensity,[9],19.5
same,SPOT peptide array binding signal intensity,[10],71
same,SPOT peptide array binding signal intensity,[11],873
same,SPOT peptide array binding signal intensity,[12],0.75
same,SPOT peptide array binding signal intensity,[13],2650
same,SPOT peptide array binding signal intensity,[14],12.7
same,SPOT peptide array binding signal intensity,[15],3
same,SPOT peptide array binding signal intensity,[16],≤ 0
same,SPOT peptide array binding signal intensity,[17],≤ 0
same,SPOT peptide array binding signal intensity,[18],182
same,SPOT peptide array binding signal intensity,[19],82
same,SPOT peptide array binding signal intensity,[20],604
same,SPOT peptide array binding signal intensity,[21],0.5
same,SPOT peptide array binding signal intensity,[22],197
same,SPOT peptide array binding signal intensity,[23],245
same,SPOT peptide array binding signal intensity,[24],85.5
same,SPOT peptide array binding signal intensity,[25],32.5
same,SPOT peptide array binding signal intensity,[26],≤ 0
same,SPOT peptide array binding signal intensity,[27],5
same,SPOT peptide array binding signal intensity,[28],≤ 0
same,SPOT peptide array binding signal intensity,[29],1880
same,SPOT peptide array binding signal intensity,[30],1.25
same,SPOT peptide array binding signal intensity,[31],320
same,SPOT peptide array binding signal intensity,[32],339
same,SPOT peptide array binding signal intensity,[33],15
same,SPOT peptide array binding signal intensity,[34],≤ 0
same,SPOT peptide array binding signal intensity,[35],123
same,SPOT peptide array binding signal intensity,[36],≤ 0
same,SPOT peptide array binding signal intensity,[37],11
same,SPOT peptide array binding signal intensity,[38],37.8
same,SPOT peptide array binding signal intensity,[39],38.5
same,SPOT peptide array binding signal intensity,[40],26
same,SPOT peptide array binding signal intensity,[41],13
same,SPOT peptide array binding signal intensity,[42],≤ 0
same,SPOT peptide array binding signal intensity,[43],≤ 0
same,SPOT peptide array binding signal intensity,[44],16.2
same,SPOT peptide array binding signal intensity,[45],26
same,SPOT peptide array binding signal intensity,[46],4
same,SPOT peptide array binding signal intensity,[47],61
same,SPOT peptide array binding signal intensity,[48],4820
same,SPOT peptide array binding signal intensity,[49],1030
same,SPOT peptide array binding signal intensity,[50],4.5
same,SPOT peptide array binding signal intensity,[51],7
same,SPOT peptide array binding signal intensity,[52],3220
same,SPOT peptide array binding signal intensity,[53],633
same,SPOT peptide array binding signal intensity,[54],2950
same,SPOT peptide array binding signal intensity,[55],25.5
same,SPOT peptide array binding signal intensity,[56],146
same,SPOT peptide array binding signal intensity,[57],38.5
same,SPOT peptide array binding signal intensity,[58],5
same,SPOT peptide array binding signal intensity,[59],28.8
same,SPOT peptide array binding signal intensity,[60],236
same,SPOT peptide array binding signal intensity,[61],0.5
same,SPOT peptide array binding signal intensity,[62],≤ 0
same,SPOT peptide array binding signal intensity,[63],6
same,SPOT peptide array binding signal intensity,[64],9
same,SPOT peptide array binding signal intensity,[65],150
same,SPOT peptide array binding signal intensity,[66],≤ 0
same,SPOT peptide array binding signal intensity,[67],24.2
same,SPOT peptide array binding signal intensity,[68],6060
same,SPOT peptide array binding signal intensity,[69],11.5
same,SPOT peptide array binding signal intensity,[70],≤ 0
same,SPOT peptide array binding signal intensity,[71],≤ 0
same,SPOT peptide array binding signal intensity,[72],1930
same,SPOT peptide array binding signal intensity,[73],4
same,SPOT peptide array binding signal intensity,[74],1
